Results on 33 compounds are retold here after PubChem BioAssay (Tox21).

Results filed as inconclusive are left out. A number with no mark means an inactive call. Activity calls are given as the source filed them. Unless noted, the call rests on the fitted dose curve.
On the % scale 0 is the no-effect control and ±100 the full control effect.

A short description of the first test: qHTS assay to identify small molecule antagonists of the progesterone receptor (PR) signaling pathway - cell viability counter screen (AID 1346798; active means well fitted cell-killing curve with a large enough effect in the repeat runs; further: nearly all actives have a fitted effect of over 50% in size). The conditions noted are these: PR-UAS-bla HEK293T viability, CellTiter-Glo luminescence, 16 h; series mostly up to 92.4 µM; activity change, negative = cytotoxicity: at the top concentration. In a few lines: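 Measures cytotoxicity in parallel with the PR antagonist reporter read: HEK293T PR-UAS-bla cells get compound and R5020 for 16 hr, and remaining viable cells are quantified by CellTiter-Glo luminescence.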
In general terms: Quantitative high-throughput screening tests each substance at several concentrations.
Regarding `O=S(=O)(c1ccccc1)c1ccc(Cl)cc1`, the “activity change, negative = cytotoxicity” value is -8.21%.

As to `O=C(CCC1CCN(Cc2ccccc2)CC1)c1ccc2c(c1)NCCCC2`, the “activity change, negative = cytotoxicity” value is 23.9% [at 42.5 µM].

For the compound `CCn1nc(C)c2c1C(=O)NCC(c1ccc(O)cc1)=N2`, the “activity change, negative = cytotoxicity” value was 13.5%.

For the compound `CC(C)(C)C(=O)C(Oc1ccc(Cl)cc1)n1ccnc1` (stereo unspecified), the “activity change, negative = cytotoxicity” value is 12.2% [at 42.5 µM].

For `Nc1nc(Cl)nc2c1ncn2[C@@H]1O[C@H](CO)[C@@H](O)[C@@H]1F`, the “activity change, negative = cytotoxicity” value was 0.39% [at 42.5 µM].

For the compound `CCOc1cc(N)c(Cl)cc1C(=O)NCC1CN(Cc2ccc(F)cc2)CCO1` (stereo unspecified), the “activity change, negative = cytotoxicity” value was 23% [at 42.5 µM].

`CC(=O)OCC(=O)[C@H]1CC[C@H]2[C@@H]3CCC4=CC(=O)CC[C@]4(C)[C@H]3CC[C@]12C`: the “activity change, negative = cytotoxicity” value was 9.95% [at 42.5 µM].

Consider `Cc1cc(OI)c(C(C)C)cc1-c1cc(C(C)C)c(OI)cc1C`, for which the “activity change, negative = cytotoxicity” value was 9.86% [at 42.5 µM].

Another test in a line: qHTS assay to identify small molecule agonists of the progesterone receptor (PR) signaling pathway - cell viability counter screen (AID 1346799). Further: nearly all actives have a fitted effect of over 45% in size. The conditions noted are these: PR-UAS-bla HEK293T viability, CellTiter-Glo luminescence, 16 h; series mostly up to 92.4 µM; activity change, negative = cytotoxicity: at the top concentration. In a few lines:
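Using the same plates as the PR reporter screen, HEK293T PR-UAS-bla cells received compounds for 16 hr at 37C and were then lysed with CellTiter-Glo; luminescence was read 30 min later at room temperature.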
Consider `CC(CCc1ccc2c(c1)OCO2)NN` (stereo unspecified), for which the “activity change, negative = cytotoxicity” value is -0.904% [at 42.5 µM].

Take `Cc1cc(S(=O)(=O)O)ccc1N=Nc1c(O)ccc2ccccc12`: the “activity change, negative = cytotoxicity” value is 7.04%.

For `OC/C(Br)=C(\Br)CO`, the “activity change, negative = cytotoxicity” value is 11.6%.

On to `CN1CCCN=C1/C=C/c1cccs1`, for which the “activity change, negative = cytotoxicity” value is -1.44% [at 42.5 µM].

`CC1(C)C(=O)N(Br)C(=O)N1Cl`: the “activity change, negative = cytotoxicity” value was -18.9%.

Consider `CCC(C(=O)OCCOCCN(CC)CC)c1ccccc1` (stereo unspecified), for which the “activity change, negative = cytotoxicity” value is -22.2% [at 42.5 µM].

With `O=C(O)c1cccc(O)c1`, the “activity change, negative = cytotoxicity” value is -3.42%.

Regarding `NC(=O)Nc1ccc(Cl)cc1`, the “activity change, negative = cytotoxicity” value is 7.47%.

For `O=C(O)c1ccc(CO)o1`, the “activity change, negative = cytotoxicity” value is -4.87%.

With `CCCCCCOC(=O)C(C)C`, the “activity change, negative = cytotoxicity” value is 11%.

In the case of `CCCOCCOCCO`, the “activity change, negative = cytotoxicity” value is -0.146%.

Turning to `Cn1c(=O)c2c(ncn2CC(=O)O)n(C)c1=O`, the “activity change, negative = cytotoxicity” value is 7.61% [at 42.5 µM].

On to `CC#N`, for which the “activity change, negative = cytotoxicity” value is 9.25%.

On to `CO[C@H]1O[C@H](CO)[C@@H](O)[C@H](O)[C@H]1O`, for which the “activity change, negative = cytotoxicity” value was 7.73%.

Turning to `CCOC(=O)C(C)Oc1ccc(Oc2nc3ccc(Cl)cc3o2)cc1` (stereo unspecified), the “activity change, negative = cytotoxicity” value was 24.8%.

For the compound `Cc1oncc1C(=O)Nc1ccc(C(F)(F)F)cc1`, the “activity change, negative = cytotoxicity” value is 49.8% [at 42.5 µM].

In the case of `CC1CN(c2cc3c(cc2F)c(=O)c(C(=O)O)cn3-c2ccc(F)cc2F)CCN1` (stereo unspecified), the activity change, negative = cytotoxicity was -0.292% [at 8.39 µM].

In the case of `COC(OC)(C(=O)c1ccccc1)c1ccccc1`, the “activity change, negative = cytotoxicity” value was 2.37%.

Consider `Cc1nc2ccccc2s1`, for which the “activity change, negative = cytotoxicity” value is -2.64%.

Regarding `CCOCCn1c(C2CCN(CCc3ccc(C(C)(C)C(=O)O)cc3)CC2)nc2ccccc21`, the “activity change, negative = cytotoxicity” value is 1.89% [at 42.5 µM].

On to `CC(=O)Nc1ccc(N)cc1`, for which the “activity change, negative = cytotoxicity” value was -3.05%.

Regarding `CCC(=O)OC/C=C/c1ccccc1`, the Potency entry is “inactive”.

With `CN1CCN(c2c(F)cc3c(=O)c(C(=O)O)cn4c3c2OCN4C)CC1`, the activity change, negative = cytotoxicity is 0.954% [at 19 µM].

Regarding `CCC(C)=O`, the “activity change, negative = cytotoxicity” value was -0.722%.

In the case of `Cc1cc2nc3ccc(=[N+](C)C)cc-3sc2cc1N`, the “activity change, negative = cytotoxicity” value was 25.4% [at 42.5 µM].

As to `Nc1nc(Cl)nc2c1ncn2[C@@H]1O[C@H](CO)[C@@H](O)[C@@H]1F`, the “activity change, negative = cytotoxicity” value was 9.99% [at 42.5 µM].

`CCOc1cc(N)c(Cl)cc1C(=O)NCC1CN(Cc2ccc(F)cc2)CCO1` (stereo unspecified): the “activity change, negative = cytotoxicity” value is 7.43% [at 42.5 µM].

As for `Cc1cc(OI)c(C(C)C)cc1-c1cc(C(C)C)c(OI)cc1C`, the “activity change, negative = cytotoxicity” value is 0.496% [at 42.5 µM].
